Screening data deposited in PubChem BioAssay by National Center for Advancing Translational Sciences (NCATS).
JMJD2A Tudor inh: inhibitors of human JMJD2A Tudor domain; 390,000 compounds, 4.4% hits; Potency, µM (doses to about 114 µM), actives largely listed as inhibitors; AlphaScreen JMJD2A-Tudor / H3K4me3 peptide binding; O75164; further: nearly all actives have a fitted effect of over 50% in size
HP1b binding inh: inhibitors of HP1-beta chromodomain binding to methylated histone tails; AlphaScreen HP1-beta / biotin-H3K9me3 peptide binding; 390,000 compounds, 0.56% hits; P83916; Potency, µM (series often up to 114 µM), hits mostly inhibitors; further: nearly all actives have a fitted effect of over 70% in size
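AlphaScreen: HP1-beta (50 nM) preformed 30 min with biotin-H3(1-18)K9me3 peptide (50 nM) in PBS pH 7.4, 0.01% Tween-20. Compound added for 30 min at RT, then streptavidin donor/nickel chelate acceptor beads (10 ug/mL) for 30 min.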
BAZ2B block: inhibitors of human BAZ2B bromodomain; 360,000 compounds, 4.4% hits; Potency, µM (series often up to 114 µM), most hits filed as inhibitors; Q9UIF8; AlphaScreen BAZ2B-H3K14Ac peptide displacement; further: nearly all actives have a fitted effect of over 60% in size
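AlphaScreen displacement: compounds (up to 110uM) incubated 30 min at room temperature with a preformed 50 nM BAZ2B/50 nM biotinylated H3K14Ac peptide complex in PBS pH 7.4 with Tween-20. Donor and acceptor beads at 10 ug/mL final added, 20 min light-protected before reading.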
ALOX12 inh: inhibitors of human 12S-lipoxygenase ALOX12 | P18054 | purified 12hLO, xylenol orange hydroperoxide absorbance | Potency, µM (doses to about 108 µM), usual class: inhibitors | 580,000 compounds, 1.1% hits | AID 1671190
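Purified human 12hLO at 150 nM in 25 mM Hepes, 0.01% Triton X-100, pH 7.0, preincubated 15 min at room temperature with compound. Reaction started with 40 uM arachidonic acid, 30 min at room temperature. Hydroperoxide measured by Fe-xylenol orange, 573/405 nm absorbance ratio.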
G9a inh-1: blocks human histone lysine methyltransferase G9a; G9a H3K9 monomethylation, AlphaScreen, 2 h; Potency, µM (doses to about 102 µM), usual class: inhibitors; 350,000 compounds, 8.8% hits; AID 504332; further: nearly all actives have a fitted effect of over 75% in size
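Readings reflect AlphaScreen signal from monomethyl-H3K9 antibody detection. HMT at 20 nM; substrate b-H3K9 500 nM; cofactor SAM 20 uM; 2 h RT reaction; compounds tested as titrations in qHTS with 15 min preincubation.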
Sfp inh: blocks B. subtilis Sfp PPTase activity. Q9F4F7. AID 1490. Biochemical Sfp PPTase activity, qHTS. 310,000 compounds, 3.5% hits. Potency, µM, most hits filed as inhibitors;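 further: the enzyme is Sfp with the accession as filed and its product quenches rhodamine fluorescence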
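Compounds were incubated with enzyme (final 15 nM) for 15 min at room temperature before substrate addition started the reaction. Fluorescence at 525 nm excitation, 598 nm emission was recorded immediately and after 30 minutes.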
Sfp inh conf: confirmation of Bacillus subtilis Sfp PPTase inhibitors; shares compounds with Sfp inh; Sfp PPTase enzymatic assay, qHTS titration; Potency, µM (top dose mostly 114 µM), usual class: inhibitors; 380 compounds, 79% hits; AID 2701
Sfp PPTase gel: Blocks Sfp PPTase activity, gel read-out. shares compounds with Sfp inh. Potency, µM, actives largely listed as inhibitors. 210 compounds, 20% hits. purified Sfp, gel-based phosphopantetheinylation read-out;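 active means potency below 100 µM; inconclusive means dose-dependent response but potency above 100 µM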;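 further: potency is an IC50 for inhibitors of Sfp transfer activity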
ME-1 prolif: ME-1 cell growth inhibition. shares compounds with BAZ2B block. ME-1 cell proliferation, ATP luminescence, 48 h. Potency, µM (series often up to 56.1 µM), usual class: inhibitors. 140 compounds, 20% hits. AID 504370
G9a inh-2: confirmation of human histone methyltransferase G9a inhibitors; shares compounds with JMJD2A Tudor inh; G9a H3K9 monomethylation, AlphaScreen, 2 h; Potency, µM, actives largely listed as inhibitors; 370 compounds, 89% hits; AID 588344; further: nearly all actives have a fitted effect of over 65% in size
Of the large screens only hits and unclear results are named; the others gave an inactive call (follow-up assays come after a bar, where shown); ! = a repeat was not active. In the library only some 8.7% were active in any assay of this set; here they are far more common. Unless noted, the call rests on the fitted dose curve; in most records, active means well fitted curve in the direction sought with a large enough effect; inconclusive means small, poorly fitted or top-dose-only effect, or another doubt; inactive means no such curve, though single readings can be large; an effect the other way counts as inactive or inconclusive.

O=C1CC(=O)N(c2cccc(Br)c2)C(=O)N1	JMJD2A Tudor inh inconclusive, G9a inh-1 56.2µM
C=C(C)[C@@H]1CC=C(C=O)CC1	none (no result: JMJD2A Tudor inh, HP1b binding inh, BAZ2B block, G9a inh-1, Sfp inh)
Clc1ccc(COC(Cn2ccnc2)c2ccc(Cl)cc2Cl)c(Cl)c1 (stereo not given)	JMJD2A Tudor inh 40µM, BAZ2B block 22µM, ALOX12 inh inconclusive, Sfp inh 35µM! | Sfp inh conf inconclusive
COc1ccc(C(=O)Nc2ccc(Cl)cc2C(=O)c2ccccc2)c(OC)c1	none (no result: Sfp inh)
Cc1cccc(OCC(=O)N2[C@H]3CC[C@@H]2c2cnc(-c4ccc(F)cc4)nc2C3)c1	none (no result: JMJD2A Tudor inh, HP1b binding inh, BAZ2B block, G9a inh-1, Sfp inh)
CC[C@@H]1/C=C/C=C/C[C@H](C)[C@@H](O)[C@](C)(O)C(=O)[C@H](C)[C@@H](O)[C@H](C)C(=O)[C@H](C)[C@@H](O)[C@H](C)/C=C/C(=O)O[C@H]2[C@@H](C)[C@@H](CC1)O[C@@]1(CC[C@@H](C)[C@@H](C[C@H](C)O)O1)[C@@H]2C	Sfp inh 0.0006µM (no result: JMJD2A Tudor inh, HP1b binding inh, BAZ2B block, ALOX12 inh) | Sfp inh conf inactive | Sfp PPTase gel inactive
CCN1C(=O)/C(=C/c2ccc(N(CC)CC)cc2OC)C(=O)NC1=S	BAZ2B block inconclusive, G9a inh-1 35.5µM, Sfp inh inconclusive
CN(C)C1C(=O)C(C(N)=O)C(=O)C2(O)C(=O)C3C(=O)c4c(O)cccc4C(C)(O)C3C(O)C12 (stereo not given)	G9a inh-1 3.5µM, Sfp inh 7.9µM (no result: JMJD2A Tudor inh, HP1b binding inh, BAZ2B block, ALOX12 inh) | Sfp inh conf inconclusive
O=C1CO[C@H]2CN(CC3CC3)C[C@H]2N1Cc1ccccn1	none (no result: JMJD2A Tudor inh, HP1b binding inh, BAZ2B block, G9a inh-1, Sfp inh)
Cn1c(O)c(/C=N/c2ncccn2)c(=O)n(C)c1=O	ALOX12 inh inconclusive
O=S(=O)(NC[C@H]1C[C@@H]2CCN1C[C@@H]2CN1CCc2ccccc2C1)c1ccccc1	none (no result: JMJD2A Tudor inh, HP1b binding inh, BAZ2B block, G9a inh-1, Sfp inh)
CC(C)C1CN2CCCC2CN1 (stereo not given)	none (no result: JMJD2A Tudor inh, HP1b binding inh, BAZ2B block, G9a inh-1, Sfp inh)
CCCCC/C=C\C/C=C\C/C=C\C/C=C\CCCC(=O)NCCCl	G9a inh-1 inconclusive, Sfp inh 32µM (no result: JMJD2A Tudor inh, HP1b binding inh, BAZ2B block, ALOX12 inh)
O=C(O)CNC(=O)c1c(O)c2ccccc2n(Cc2ccccc2)c1=O	none (no result: JMJD2A Tudor inh, HP1b binding inh, BAZ2B block, G9a inh-1, Sfp inh)
Cc1c(OCC(F)(F)F)ccnc1CS(=O)c1nc2ccccc2[nH]1 (stereo not given)	JMJD2A Tudor inh inconclusive, BAZ2B block 35µM, ALOX12 inh 12µM!, G9a inh-1 6.7µM!, Sfp inh 13µM! | Sfp inh conf 30µM | Sfp PPTase gel inactive | G9a inh-2 0.5
O=C1CC2CCN(CC3CCCC3)CC2CCN1 (stereo not given)	none (no result: JMJD2A Tudor inh, HP1b binding inh, BAZ2B block, G9a inh-1, Sfp inh)
Cn1c(=O)c2[nH]cnc2n(C)c1=O	BAZ2B block inconclusive, ALOX12 inh inconclusive, G9a inh-1 3.4µM!, Sfp inh 56µM!
Cc1cc(Br)ccc1N1C(=O)CC(=O)NC1=O	ALOX12 inh 44.7µM
CCOC(=O)Nc1ccc(NCc2ccc(F)cc2)nc1N	JMJD2A Tudor inh 56µM, HP1b binding inh inconclusive, BAZ2B block 71µM, ALOX12 inh inconclusive, G9a inh-1 1.2µM, Sfp inh 35µM | Sfp inh conf 15µM
CCC1(N2CCN(C(=O)Cc3ccc(Cl)cc3)CC2)CCN(S(C)(=O)=O)C1 (stereo not given)	none (no result: JMJD2A Tudor inh, HP1b binding inh, BAZ2B block, G9a inh-1, Sfp inh)
Cn1nc(C2CCCC2)cc1[C@H]1CN2CC[C@H]1C[C@@H]2CNC(=O)c1ccc2c(c1)OCO2	none (no result: JMJD2A Tudor inh, HP1b binding inh, BAZ2B block, G9a inh-1, Sfp inh)
CC(C)CN1Cc2ccccc2-n2ccnc2C12CCN(C(=O)c1ccco1)CC2	none (no result: JMJD2A Tudor inh, HP1b binding inh, BAZ2B block, G9a inh-1, Sfp inh)
NC(=S)c1cn(C2OC(CO)C(O)C2O)c2ncnc(N)c12 (stereo not given)	G9a inh-1 10µM, Sfp inh 7.94µM
CCOC(=O)N1CC(C)N(/[N+]([O-])=N/Oc2ccc([N+](=O)[O-])cc2[N+](=O)[O-])CC1C (stereo not given)	JMJD2A Tudor inh 89.1µM (no result: BAZ2B block, ALOX12 inh, G9a inh-1)
CC(C)(C)c1cn(C[C@H]2CC3CCN2C[C@@H]3C(=O)NCc2ccc3c(c2)OCO3)nn1 (stereo not given in full)	none (no result: JMJD2A Tudor inh, HP1b binding inh, BAZ2B block, G9a inh-1, Sfp inh)
CC[n+]1c(-c2ccccc2)c2cc(N)ccc2c2ccc(N)cc21	JMJD2A Tudor inh inconclusive, HP1b binding inh inconclusive, ALOX12 inh inconclusive, G9a inh-1 13µM, Sfp inh inconclusive (no result: BAZ2B block) | ME-1 prolif 10µM
COc1cc2c(cc1OCc1ccccc1)N(C(=O)c1cccc(N(C)C)c1)CC21CCN(C)CC1	none (no result: JMJD2A Tudor inh, HP1b binding inh, BAZ2B block, G9a inh-1, Sfp inh)
